Measured values: publication PMC7862700, “An all-to-all approach to the identification of sequence-specific readers for epigenetic DNA modifications on cytosine”

Key:
Assay in all cases: DAPPL (digital affinity profiling via proximity ligation, sequencing); 10 mM Tris-HCl pH 7.5, 50 mM NaCl, 1 mM DTT, 4% glycerol, room temperature, 30 min; GST-TFs on glutathione beads, 16-mer random dsDNA library, 0.1% formaldehyde crosslink after washing; high values mean tight binding
Details in all cases: protein: recombinant; tags: N-terminal GST; dsDNA, one strand shown
FLI1 = target: T1, FLI1 (Homo sapiens, UniProt Q01543 1-452)
T1 sequence: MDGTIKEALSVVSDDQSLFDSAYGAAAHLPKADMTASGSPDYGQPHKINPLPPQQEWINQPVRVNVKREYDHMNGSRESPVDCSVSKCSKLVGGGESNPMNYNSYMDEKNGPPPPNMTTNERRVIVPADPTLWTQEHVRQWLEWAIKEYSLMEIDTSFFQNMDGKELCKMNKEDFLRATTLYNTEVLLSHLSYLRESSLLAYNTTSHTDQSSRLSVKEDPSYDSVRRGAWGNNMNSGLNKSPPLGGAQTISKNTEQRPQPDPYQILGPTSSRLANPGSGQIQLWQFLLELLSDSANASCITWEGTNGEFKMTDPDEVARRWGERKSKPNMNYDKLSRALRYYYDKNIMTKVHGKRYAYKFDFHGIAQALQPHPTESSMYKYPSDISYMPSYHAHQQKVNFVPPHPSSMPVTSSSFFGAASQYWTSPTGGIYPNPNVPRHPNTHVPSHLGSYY
Method in brief: (§1)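 Human transcription factors carrying a GST fusion were produced in yeast, bound to glutathione beads, tagged with DNA barcodes and pooled together with a tag-only sample. Each pool was held with 200 nmole of a random double-stranded 16-mer DNA library in Tris/NaCl/DTT/glycerol buffer for 30 min at room temperature, then washed, crosslinked in 0.1% formaldehyde, proximity-ligated with BsaI/T4 ligase (1 h, 37 °C), PCR-amplified and sequenced on an Illumina NextSeq500. Binding signal is the read frequency of each hexamer for a given factor divided by its frequency in the tag-only sample.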

ELK1 = target: T2, ELK1 (Homo sapiens, UniProt P19419 1-428)
T2 sequence: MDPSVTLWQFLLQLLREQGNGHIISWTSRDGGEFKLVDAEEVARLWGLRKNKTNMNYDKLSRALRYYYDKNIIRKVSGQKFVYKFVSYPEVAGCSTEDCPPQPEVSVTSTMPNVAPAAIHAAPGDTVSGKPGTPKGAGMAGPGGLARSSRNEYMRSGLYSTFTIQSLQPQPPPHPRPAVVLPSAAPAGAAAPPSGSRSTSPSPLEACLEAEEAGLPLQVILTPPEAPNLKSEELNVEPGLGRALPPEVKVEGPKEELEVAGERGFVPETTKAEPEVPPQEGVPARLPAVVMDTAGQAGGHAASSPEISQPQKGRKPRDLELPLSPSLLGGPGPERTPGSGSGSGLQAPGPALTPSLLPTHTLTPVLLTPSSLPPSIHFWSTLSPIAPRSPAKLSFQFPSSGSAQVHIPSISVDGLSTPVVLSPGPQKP
Method in brief: as §1

ERG = target: T3, ERG (Homo sapiens, UniProt P11308 1-479)
T3 sequence: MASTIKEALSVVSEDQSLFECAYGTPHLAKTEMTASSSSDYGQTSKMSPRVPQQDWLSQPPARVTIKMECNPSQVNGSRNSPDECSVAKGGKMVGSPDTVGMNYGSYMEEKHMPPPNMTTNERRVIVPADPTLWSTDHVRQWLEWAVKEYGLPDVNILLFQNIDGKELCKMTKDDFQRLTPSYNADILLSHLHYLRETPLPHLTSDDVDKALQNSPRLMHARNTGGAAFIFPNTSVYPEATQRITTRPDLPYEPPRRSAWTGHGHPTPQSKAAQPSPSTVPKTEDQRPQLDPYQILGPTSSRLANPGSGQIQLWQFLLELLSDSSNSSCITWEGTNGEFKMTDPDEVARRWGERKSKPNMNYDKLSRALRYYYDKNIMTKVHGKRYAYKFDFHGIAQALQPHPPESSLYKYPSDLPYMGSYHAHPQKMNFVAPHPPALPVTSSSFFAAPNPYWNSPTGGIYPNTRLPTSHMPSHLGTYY
Method in brief: as §1

ELF1 = ELF1 (Homo sapiens, UniProt P32519 1-619)
Method in brief: as §1

SPIB = SPIB (Homo sapiens, UniProt Q01892 1-262)
Method in brief: as §1

ELK3 = target: T4, ELK3 (Homo sapiens, UniProt P41970 1-407)
T4 sequence: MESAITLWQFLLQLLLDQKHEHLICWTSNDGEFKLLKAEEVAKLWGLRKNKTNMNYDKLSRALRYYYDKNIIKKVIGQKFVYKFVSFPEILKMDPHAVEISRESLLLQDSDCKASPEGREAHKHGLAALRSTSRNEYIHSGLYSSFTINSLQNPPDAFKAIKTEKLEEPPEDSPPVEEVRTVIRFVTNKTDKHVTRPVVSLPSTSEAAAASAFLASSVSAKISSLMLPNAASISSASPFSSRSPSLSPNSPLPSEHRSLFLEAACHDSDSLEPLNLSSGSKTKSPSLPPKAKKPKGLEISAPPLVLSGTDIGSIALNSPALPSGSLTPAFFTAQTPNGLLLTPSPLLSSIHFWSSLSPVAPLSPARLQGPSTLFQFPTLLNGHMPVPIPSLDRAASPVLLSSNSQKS
Method in brief: as §1

FEV = target: T5, FEV (Homo sapiens, UniProt Q99581 1-238)
T5 sequence: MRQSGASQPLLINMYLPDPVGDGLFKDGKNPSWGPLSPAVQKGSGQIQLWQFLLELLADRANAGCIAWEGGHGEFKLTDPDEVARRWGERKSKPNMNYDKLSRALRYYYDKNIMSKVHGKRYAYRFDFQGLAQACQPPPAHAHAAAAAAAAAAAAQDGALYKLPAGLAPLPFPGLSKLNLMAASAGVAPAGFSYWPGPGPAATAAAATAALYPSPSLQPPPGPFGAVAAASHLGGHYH
Method in brief: as §1

ETV5 = ETV5 (Homo sapiens, UniProt P41161 1-510)
Method in brief: as §1

SPIC = target: T6, SPIC (Homo sapiens, UniProt Q8N5J4 1-248)
T6 sequence: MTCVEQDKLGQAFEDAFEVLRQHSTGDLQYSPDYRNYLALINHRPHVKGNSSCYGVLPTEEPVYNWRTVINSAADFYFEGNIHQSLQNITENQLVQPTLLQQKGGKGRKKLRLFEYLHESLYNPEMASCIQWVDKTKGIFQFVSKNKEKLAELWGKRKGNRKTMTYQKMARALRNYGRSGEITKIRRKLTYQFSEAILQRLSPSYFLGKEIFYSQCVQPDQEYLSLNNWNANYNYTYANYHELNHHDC
Method in brief: as §1

ELF4 = ELF4 (Homo sapiens, UniProt Q99607 1-663)
Method in brief: as §1

ETV1 = ETV1 (Homo sapiens, UniProt P50549 1-477)
Method in brief: as §1

ETV3L = target: T7, ETV3L (Homo sapiens, UniProt Q6ZN32 1-361)
T7 sequence: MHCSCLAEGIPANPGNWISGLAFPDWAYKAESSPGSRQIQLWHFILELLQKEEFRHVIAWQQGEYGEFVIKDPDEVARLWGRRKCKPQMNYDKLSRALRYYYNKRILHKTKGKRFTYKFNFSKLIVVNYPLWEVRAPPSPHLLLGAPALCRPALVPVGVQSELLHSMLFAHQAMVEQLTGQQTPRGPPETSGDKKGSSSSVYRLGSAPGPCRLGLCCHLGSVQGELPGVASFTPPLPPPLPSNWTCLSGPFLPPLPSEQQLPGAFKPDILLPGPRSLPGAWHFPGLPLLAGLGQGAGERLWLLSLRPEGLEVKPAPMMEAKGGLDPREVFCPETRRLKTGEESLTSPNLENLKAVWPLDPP
Method in brief: as §1

SPDEF = target: T8, SPDEF (Homo sapiens, UniProt O95238 1-335)
T8 sequence: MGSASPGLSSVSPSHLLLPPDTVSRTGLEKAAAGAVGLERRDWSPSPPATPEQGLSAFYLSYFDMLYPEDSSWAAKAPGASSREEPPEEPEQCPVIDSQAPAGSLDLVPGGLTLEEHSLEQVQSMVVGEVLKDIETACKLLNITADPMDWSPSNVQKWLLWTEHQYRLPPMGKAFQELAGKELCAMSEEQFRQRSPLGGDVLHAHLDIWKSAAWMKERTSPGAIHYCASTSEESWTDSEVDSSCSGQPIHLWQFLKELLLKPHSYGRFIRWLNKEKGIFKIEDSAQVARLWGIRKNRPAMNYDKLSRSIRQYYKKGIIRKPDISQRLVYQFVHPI
Method in brief: as §1

ETV3 = target: T9, ETV3 (Homo sapiens, UniProt P41162-2 1-143)
T9 sequence: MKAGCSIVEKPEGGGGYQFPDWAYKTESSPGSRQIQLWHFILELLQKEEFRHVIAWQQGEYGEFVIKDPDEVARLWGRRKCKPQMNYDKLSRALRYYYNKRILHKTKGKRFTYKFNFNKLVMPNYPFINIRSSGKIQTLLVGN
Method in brief: as §1

ETV6 = ETV6 (Homo sapiens, UniProt P41212 1-452)
Method in brief: as §1

ELF4, sequence (Q99607 whole entry): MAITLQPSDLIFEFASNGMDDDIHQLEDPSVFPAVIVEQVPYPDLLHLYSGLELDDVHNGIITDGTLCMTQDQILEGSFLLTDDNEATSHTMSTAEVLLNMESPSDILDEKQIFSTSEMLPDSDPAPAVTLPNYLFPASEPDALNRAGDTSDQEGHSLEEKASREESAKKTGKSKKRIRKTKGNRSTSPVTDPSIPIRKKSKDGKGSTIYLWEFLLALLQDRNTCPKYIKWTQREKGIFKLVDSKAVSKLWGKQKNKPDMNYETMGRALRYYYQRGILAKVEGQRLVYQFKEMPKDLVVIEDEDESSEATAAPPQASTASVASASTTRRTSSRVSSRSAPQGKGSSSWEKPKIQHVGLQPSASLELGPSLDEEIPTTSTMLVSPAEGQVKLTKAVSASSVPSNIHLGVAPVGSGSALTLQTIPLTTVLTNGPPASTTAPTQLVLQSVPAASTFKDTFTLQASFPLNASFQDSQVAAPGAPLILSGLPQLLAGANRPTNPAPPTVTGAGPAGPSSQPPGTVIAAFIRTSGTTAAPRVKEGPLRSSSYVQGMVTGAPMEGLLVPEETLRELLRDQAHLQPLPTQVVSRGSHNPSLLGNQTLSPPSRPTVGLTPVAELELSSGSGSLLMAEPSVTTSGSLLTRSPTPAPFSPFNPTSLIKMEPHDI
ETV6, sequence (P41212 whole entry): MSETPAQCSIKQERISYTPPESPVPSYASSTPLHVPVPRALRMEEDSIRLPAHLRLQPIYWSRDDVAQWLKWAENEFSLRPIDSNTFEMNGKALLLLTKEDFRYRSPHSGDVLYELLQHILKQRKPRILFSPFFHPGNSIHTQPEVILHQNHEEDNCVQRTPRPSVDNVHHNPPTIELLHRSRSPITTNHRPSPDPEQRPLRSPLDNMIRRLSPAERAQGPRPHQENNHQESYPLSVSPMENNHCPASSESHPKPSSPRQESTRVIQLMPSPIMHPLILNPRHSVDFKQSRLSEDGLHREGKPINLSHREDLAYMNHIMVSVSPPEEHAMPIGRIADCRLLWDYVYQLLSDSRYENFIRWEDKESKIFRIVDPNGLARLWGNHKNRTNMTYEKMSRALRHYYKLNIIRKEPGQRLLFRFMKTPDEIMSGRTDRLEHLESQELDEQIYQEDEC
ELF1, sequence (P32519 whole entry): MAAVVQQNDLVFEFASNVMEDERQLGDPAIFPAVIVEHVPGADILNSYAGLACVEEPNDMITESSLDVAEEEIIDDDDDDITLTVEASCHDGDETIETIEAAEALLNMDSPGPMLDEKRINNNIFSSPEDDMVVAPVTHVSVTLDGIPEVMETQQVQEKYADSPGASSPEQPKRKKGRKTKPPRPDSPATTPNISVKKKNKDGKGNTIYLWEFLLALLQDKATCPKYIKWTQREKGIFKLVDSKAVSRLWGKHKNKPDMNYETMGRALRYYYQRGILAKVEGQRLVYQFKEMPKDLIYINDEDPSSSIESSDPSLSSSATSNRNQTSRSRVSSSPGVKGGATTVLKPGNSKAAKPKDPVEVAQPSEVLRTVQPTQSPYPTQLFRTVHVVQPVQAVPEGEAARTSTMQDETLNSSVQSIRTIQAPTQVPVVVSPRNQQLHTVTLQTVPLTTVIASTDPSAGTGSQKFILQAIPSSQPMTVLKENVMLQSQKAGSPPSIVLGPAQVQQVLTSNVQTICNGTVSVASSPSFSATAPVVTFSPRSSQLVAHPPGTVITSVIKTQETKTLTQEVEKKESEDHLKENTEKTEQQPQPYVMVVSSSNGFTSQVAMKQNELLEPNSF
ETV1, sequence (P50549 whole entry): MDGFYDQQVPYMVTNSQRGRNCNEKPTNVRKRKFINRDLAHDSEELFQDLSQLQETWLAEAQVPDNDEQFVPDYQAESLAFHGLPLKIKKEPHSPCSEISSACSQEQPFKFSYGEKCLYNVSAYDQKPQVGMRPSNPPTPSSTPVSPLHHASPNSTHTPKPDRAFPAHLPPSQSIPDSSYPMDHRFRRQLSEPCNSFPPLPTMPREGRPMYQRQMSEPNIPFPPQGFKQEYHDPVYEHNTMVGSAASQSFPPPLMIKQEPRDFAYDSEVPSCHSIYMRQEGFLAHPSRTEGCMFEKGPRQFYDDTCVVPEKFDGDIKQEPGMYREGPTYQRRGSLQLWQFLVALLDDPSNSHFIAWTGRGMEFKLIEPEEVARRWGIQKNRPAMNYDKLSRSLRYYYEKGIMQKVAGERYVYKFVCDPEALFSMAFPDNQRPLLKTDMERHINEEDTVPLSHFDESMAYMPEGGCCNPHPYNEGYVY
ETV5, sequence (P41161 whole entry): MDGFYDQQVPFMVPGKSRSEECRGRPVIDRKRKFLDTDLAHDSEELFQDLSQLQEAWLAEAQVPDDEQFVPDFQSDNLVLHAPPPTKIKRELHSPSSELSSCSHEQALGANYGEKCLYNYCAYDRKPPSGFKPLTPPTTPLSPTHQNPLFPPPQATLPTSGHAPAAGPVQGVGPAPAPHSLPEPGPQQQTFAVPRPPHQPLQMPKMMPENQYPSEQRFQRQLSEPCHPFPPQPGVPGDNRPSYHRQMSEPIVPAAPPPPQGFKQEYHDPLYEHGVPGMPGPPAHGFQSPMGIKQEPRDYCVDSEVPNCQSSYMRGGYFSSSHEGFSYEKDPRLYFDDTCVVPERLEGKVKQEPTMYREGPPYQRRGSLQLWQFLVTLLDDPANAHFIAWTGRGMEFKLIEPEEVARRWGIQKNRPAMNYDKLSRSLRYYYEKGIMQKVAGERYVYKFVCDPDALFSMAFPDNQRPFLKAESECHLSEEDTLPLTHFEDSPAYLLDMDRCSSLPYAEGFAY
SPIB, sequence (Q01892 whole entry): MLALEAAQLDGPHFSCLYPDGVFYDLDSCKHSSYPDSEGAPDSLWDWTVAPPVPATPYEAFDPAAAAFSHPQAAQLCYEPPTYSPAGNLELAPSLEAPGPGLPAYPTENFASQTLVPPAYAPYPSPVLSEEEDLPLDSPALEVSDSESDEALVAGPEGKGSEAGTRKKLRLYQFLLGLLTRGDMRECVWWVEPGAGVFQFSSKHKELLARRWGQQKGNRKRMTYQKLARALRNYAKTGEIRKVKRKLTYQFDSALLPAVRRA

GCCCCA
binding signal (FLI1): 1.06 fold enrichment (6-mer frequency, TF over GST control) | binding signal (ELK1): 1.04 fold enrichment (6-mer frequency, TF over GST control) | binding signal (ERG): 1.1 fold enrichment (6-mer frequency, TF over GST control) | binding signal (ELF1): 1.05 fold enrichment (6-mer frequency, TF over GST control) | binding signal (SPIB): 1 fold enrichment (6-mer frequency, TF over GST control) | binding signal (ELK3): 1.1 fold enrichment (6-mer frequency, TF over GST control) | binding signal (FEV): 1.07 fold enrichment (6-mer frequency, TF over GST control) | binding signal (ETV5): 1.02 fold enrichment (6-mer frequency, TF over GST control) | binding signal (SPIC): 1.05 fold enrichment (6-mer frequency, TF over GST control) | binding signal (ELF4): 1.07 fold enrichment (6-mer frequency, TF over GST control) | binding signal (ETV1): 1.03 fold enrichment (6-mer frequency, TF over GST control) | binding signal (ETV3L): 1.12 fold enrichment (6-mer frequency, TF over GST control) | binding signal (SPDEF): 1.03 fold enrichment (6-mer frequency, TF over GST control) | binding signal (ETV3): 1.06 fold enrichment (6-mer frequency, TF over GST control) | binding signal (ETV6): 1.03 fold enrichment (6-mer frequency, TF over GST control)
